According to PubChem BioAssay:
The source made the active and inactive calls. Unless noted, the rule behind the calls is not given here.

How the values were obtained:
[1] = system: Wnt5a (protein binding on small-molecule microarray); experiment: small molecules binding Wnt5a protein – biophysical, small-molecule microarray, 635/667 nm fluorescence, primary screen (AID 1142); conditions: 635 nm fluorescence, higher = more signal;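 note: fluorescence read at 667 nm with signal to noise per printed feature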
[2] = ATP-based viability of Huh7 replicon cells – cell-based, CellTiter-Glo luminescence, basal, 48 h, cytotoxicity control for HCV replication inhibitor project, primary screen (AID 1143); conditions: higher = more signal, called active from +8 up or from −8 down;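 note: Huh7 hepatoma cells carrying a hepatitis C replication reporter with no stimulus; test concentration not given here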
[3] = Pseudomonas biofilm growth suppression – PAO1 strain, BacTiter-Glo luminescence, LB-PBS, primary screen (AID 1144); conditions: P. aeruginosa PAO1 biofilm, 12 h, higher = more signal
[4] = basal CRE-LacZ reporter activity in PC12 – cell-based, unstimulated, primary screen (AID 1145); conditions: no forskolin, luminescence, 4.5 h, higher = more signal, called active from +8 up or from −8 down
[5] = forskolin-driven CRE-LacZ activity in PC12 – cell-based, CRE-LacZ reporter, forskolin-stimulated, primary screen (AID 1146); conditions: luminescence, 4.5 h, higher = more signal, called active from +8 up or from −8 down;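 note: PC12 cells with 6xCRE LacZ reporter stimulated by forskolin 10 µM; beta-galactosidase reporter signal reflecting CREB driven transcription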
[6] = molecular target: Streptavidin (Streptomyces avidinii) (UniProt P22629); experiment: compounds binding control protein streptavidin – biophysical, small-molecule microarray, 635/667 nm fluorescence, artefact control for SMM compound annotation, primary screen (AID 1147); conditions: higher = more signal;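 note: signal reflects streptavidin binding to arrayed compounds as a control protein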
Streptavidin (Streptomyces avidinii), sequence (P22629 whole entry, looked up): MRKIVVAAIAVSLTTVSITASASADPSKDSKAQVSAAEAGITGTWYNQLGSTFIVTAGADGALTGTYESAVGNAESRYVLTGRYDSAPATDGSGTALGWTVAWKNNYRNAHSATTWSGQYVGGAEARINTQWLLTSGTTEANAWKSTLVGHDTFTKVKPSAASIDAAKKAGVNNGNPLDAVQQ

[7] = probe aInhba binding on compound microarray – biochemical, small-molecule microarray, 635/667 nm fluorescence, primary screen (AID 1148); conditions: higher = more signal;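 note: score merges 667nm spot fluorescence with signal-to-noise for antibody binding to printed compounds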
Torsin-1A (Homo sapiens) [8] = molecular target: Torsin-1A (Homo sapiens) (UniProt O14656); experiment: TOR1A wild-type binding on microarray – cell lysate, small-molecule microarray, lysate, 635/667 nm, primary screen (AID 1149); conditions: COS7 hTOR1A-WT lysate, 635 nm fluorescence, higher = more signal
Torsin-1A (Homo sapiens), sequence (O14656 whole entry, looked up): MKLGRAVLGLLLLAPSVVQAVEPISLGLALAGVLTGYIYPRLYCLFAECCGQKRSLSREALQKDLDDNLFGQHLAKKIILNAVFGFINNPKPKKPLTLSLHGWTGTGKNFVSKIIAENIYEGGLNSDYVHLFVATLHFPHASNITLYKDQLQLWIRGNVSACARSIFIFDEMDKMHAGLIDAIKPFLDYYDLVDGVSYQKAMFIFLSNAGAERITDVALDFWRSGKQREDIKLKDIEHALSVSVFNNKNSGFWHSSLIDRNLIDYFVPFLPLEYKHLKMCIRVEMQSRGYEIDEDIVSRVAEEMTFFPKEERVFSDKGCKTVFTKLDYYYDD

Torsin-1A (Homo sapiens) [9] = molecular target: Torsin-1A (Homo sapiens) (UniProt O14656); experiment: torsin A mutant lysate binding on microarrays – cell lysate, small-molecule microarray, COS7 lysate, 635/667 nm fluorescence, primary screen (AID 1150); conditions: COS7 hTOR1A mutant lysate, 635 nm fluorescence, higher = more signal;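 note: score pools 667 nm emission and signal to noise measuring lysate protein binding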
[10] = system: Sonic hedgehog protein (Shh); experiment: Sonic hedgehog microarray binding compounds – biochemical, small-molecule microarray, 635/667 nm fluorescence, primary screen (AID 1151); conditions: 635 nm fluorescence, higher = more signal;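 note: Shh protein binding to compounds spotted on small-molecule microarray slides; score combines spot fluorescence intensity with signal-to-noise across triplicate slides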
[11] = optical density shifts of acrAB sulA E. coli – strain DRC41, OD650, 48 h, E. coli filamentation inducer project, primary screen (AID 1152); conditions: higher = more signal, called active from +8 up or from −8 down;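 note: E. coli MC1000 strain DRC41 lacking acrAB efflux pump and sulA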
[12] = probe aLefty1 binding on compound microarray – biochemical, small-molecule microarray, 635/667 nm fluorescence, primary screen (AID 1153); conditions: higher = more signal;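 note: score merges spot fluorescence with signal-to-noise ratio from the scanned slide images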
[13] = plasmodial surface anion channel blockers, osmotic lysis – cell-based, P. falciparum Indochina, OD700, 1 h, primary screen (AID 1154); conditions: P. falciparum Indochina infected RBC osmotic lysis, higher = more signal, called active from +8 up or from −8 down
[14] = plasmodial surface anion channel blockers, osmotic lysis – cell-based, P. falciparum Indochina, OD700, 2 h, primary screen (AID 1155);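 note: lysis reports solute entry through the parasite surface anion channel PSAC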; conditions: P. falciparum Indochina infected erythrocytes, higher = more signal, called active from +8 up or from −8 down
[15] = changes in parasitized red cell lysis, either direction – P. falciparum Indochina, OD700, 3 h, PSAC antagonist project, primary screen (AID 1156); conditions: P. falciparum-infected erythrocytes, osmotic lysis, higher = more signal, called active from +8 up or from −8 down
[16] = plasmodial surface anion channel blockers, osmotic lysis – cell-based, P. falciparum Indochina, OD700, 18 h, primary screen (AID 1157); conditions: P. falciparum Indochina infected erythrocytes, osmotic lysis OD700, 18 h; higher = more signal, called active from +8 up or from −8 down
[17] = S6 kinase pathway phospho-S6 level changes – cell-based, A549, cytoblot, luminescence, serum-stimulated, primary screen (AID 1158); conditions: 5 h, higher = more signal;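 note: serum-stimulated A549 lung adenocarcinoma cells; signal is phosphorylated S6 detected by cytoblot immunostaining with HRP secondary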
[18] = molecular target: NADPH oxidase 2 (Homo sapiens) (UniProt P04839); experiment: compounds shifting NOX2 Amplex Red fluorescence – cell-based, HEK293-NOX2, PMA-stimulated, NOX inhibitor project, primary screen (AID 1159); conditions: 45 min, higher = more signal, called active from +8 up or from −8 down; note: test concentration not given here
NADPH oxidase 2 (Homo sapiens), sequence (P04839 whole entry, looked up): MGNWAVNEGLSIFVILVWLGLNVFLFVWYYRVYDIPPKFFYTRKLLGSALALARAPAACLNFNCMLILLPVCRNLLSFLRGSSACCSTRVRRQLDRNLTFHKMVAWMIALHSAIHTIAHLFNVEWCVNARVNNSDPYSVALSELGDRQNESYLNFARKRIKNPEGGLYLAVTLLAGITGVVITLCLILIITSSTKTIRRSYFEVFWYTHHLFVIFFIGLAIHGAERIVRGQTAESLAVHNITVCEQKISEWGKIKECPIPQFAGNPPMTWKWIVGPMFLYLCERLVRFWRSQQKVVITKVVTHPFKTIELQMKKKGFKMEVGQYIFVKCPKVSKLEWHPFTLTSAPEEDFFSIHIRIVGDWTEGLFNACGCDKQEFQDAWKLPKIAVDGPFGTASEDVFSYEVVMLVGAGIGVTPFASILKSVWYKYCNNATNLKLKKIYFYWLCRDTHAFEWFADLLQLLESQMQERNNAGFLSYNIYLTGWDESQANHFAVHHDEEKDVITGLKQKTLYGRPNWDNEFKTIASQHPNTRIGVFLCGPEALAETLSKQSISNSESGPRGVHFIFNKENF

[19] = molecular target: NADPH oxidase 4 (Homo sapiens) (UniProt Q9NPH5); experiment: compounds shifting NOX4 Amplex Red fluorescence – cell-based, HEK293-NOX4, tetracycline-induced, NOX inhibitor project, primary screen (AID 1160); conditions: HEK293-NOX4, Amplex Red H2O2 fluorescence, 45 min; higher = more signal, called active from +8 up or from −8 down
NADPH oxidase 4 (Homo sapiens), sequence (Q9NPH5 whole entry, looked up): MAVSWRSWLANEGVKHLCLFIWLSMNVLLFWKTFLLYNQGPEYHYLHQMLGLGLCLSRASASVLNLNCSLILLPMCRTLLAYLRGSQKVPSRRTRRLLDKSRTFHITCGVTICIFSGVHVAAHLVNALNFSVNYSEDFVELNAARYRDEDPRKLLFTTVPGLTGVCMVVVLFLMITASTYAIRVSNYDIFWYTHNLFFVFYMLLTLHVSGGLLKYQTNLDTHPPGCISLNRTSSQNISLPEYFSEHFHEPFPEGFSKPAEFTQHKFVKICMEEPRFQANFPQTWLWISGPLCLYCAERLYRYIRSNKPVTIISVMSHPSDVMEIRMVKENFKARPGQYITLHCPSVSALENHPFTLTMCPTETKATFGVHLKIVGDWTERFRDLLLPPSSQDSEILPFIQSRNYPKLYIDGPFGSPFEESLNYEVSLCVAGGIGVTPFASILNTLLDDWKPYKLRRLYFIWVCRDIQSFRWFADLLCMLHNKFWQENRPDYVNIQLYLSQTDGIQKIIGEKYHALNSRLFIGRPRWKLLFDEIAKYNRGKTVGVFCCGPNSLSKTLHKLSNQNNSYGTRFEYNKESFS

[20] = molecular target: NADPH oxidase 5 (Homo sapiens) (UniProt Q96PH1); experiment: compounds shifting NOX5 Amplex Red fluorescence – cell-based, HEK293-NOX5, NOX inhibitor project, primary screen (AID 1161); conditions: HEK293-NOX5, ionomycin, 45 min, higher = more signal
NADPH oxidase 5 (Homo sapiens), sequence (Q96PH1 whole entry, looked up): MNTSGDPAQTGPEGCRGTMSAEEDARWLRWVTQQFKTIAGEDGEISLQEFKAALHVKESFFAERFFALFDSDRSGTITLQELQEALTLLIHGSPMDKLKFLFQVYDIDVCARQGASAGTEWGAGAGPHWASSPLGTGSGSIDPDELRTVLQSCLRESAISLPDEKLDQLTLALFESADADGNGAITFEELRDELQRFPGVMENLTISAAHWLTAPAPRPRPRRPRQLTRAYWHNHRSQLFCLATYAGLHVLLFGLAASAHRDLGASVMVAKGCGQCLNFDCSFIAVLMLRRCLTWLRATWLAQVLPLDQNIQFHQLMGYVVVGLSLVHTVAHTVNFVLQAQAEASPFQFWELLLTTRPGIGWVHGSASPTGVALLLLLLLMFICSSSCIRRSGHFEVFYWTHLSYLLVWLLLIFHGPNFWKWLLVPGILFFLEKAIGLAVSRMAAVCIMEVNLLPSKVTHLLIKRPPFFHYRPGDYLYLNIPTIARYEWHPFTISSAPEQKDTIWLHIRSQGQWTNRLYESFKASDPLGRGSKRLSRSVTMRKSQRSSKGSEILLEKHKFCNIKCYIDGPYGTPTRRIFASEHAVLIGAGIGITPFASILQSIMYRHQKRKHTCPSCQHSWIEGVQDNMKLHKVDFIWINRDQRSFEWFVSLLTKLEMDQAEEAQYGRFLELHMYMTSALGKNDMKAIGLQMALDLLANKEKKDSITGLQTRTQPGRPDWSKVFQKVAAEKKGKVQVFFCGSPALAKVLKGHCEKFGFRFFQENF

SMILES | composite z-score [1] | z-score [2] | z-score [3] | z-score [4] | z-score [5] | composite z-score [6] | composite z-score [7] | composite z-score (Torsin-1A (Homo sapiens) [8]) | composite z-score (Torsin-1A (Homo sapiens) [9]) | composite z-score [10] | z-score [11] | composite z-score [12] | z-score [13] | z-score [14] | z-score [15] | z-score [16] | z-score [17] | z-score [18] | z-score [19] | z-score [20]
CC1CC/C=C\[C@H]2OC34C=CCN(Cc5ccccc5)C(=O)[C@H]3N(CCCO)C(=O)[C@@H]4C2C(=O)O1 (stereo not given in full) | -0.403 | -0.667 (inactive) | 0.446 (inactive) | -0.0778 (inactive) | 0.776 (inactive) | -0.942 | -0.206 | -0.681 | -1.56 | -0.233 | 0.144 (inactive) | -0.147 | 0.329 (inactive) | -0.093 (inactive) | -0.316 (inactive) | -0.254 (inactive) | -0.102 | 1.66 (inactive) | 0.366 (inactive) | 3.18
COc1ccc(CCNC(=O)[C@@]2(Sc3ccc(C)cc3)CC(=O)N(C(C)C)[C@@H]2c2ccc(CO)cc2I)cc1 | -0.161 | -0.887 (inactive) | 0.844 (inactive) | -0.295 (inactive) | 0.652 (inactive) | -0.738 | -0.0986 | 0.0086 | -0.622 | -0.156 | -0.0322 (inactive) | -0.104 | 5.56 (inactive) | 0.428 (inactive) | 0.445 (inactive) | -0.135 (inactive) | 0.394 | 0.446 (inactive) | -0.641 (inactive) | 1.22
COc1cc2c(cc1OC)CN(C(=O)[C@H]1[C@@H]3C(=O)O[C@@H](c4ccccc4)[C@@H](c4ccccc4)N3[C@@H](c3ccc(O)cc3)[C@]13C(=O)Nc1ccc(C#CCCO)cc13)CC2 | -0.0279 | -1.04 (inactive) | -0.827 (inactive) | 0.0653 (inactive) | -0.163 (inactive) | 0.491 | -0.0405 | 0.0143 | 0.618 | 0.0545 | 0.675 (inactive) | -0.147 | 1.06 (inactive) | 0.736 (inactive) | 1.15 (inactive) | 0.689 (inactive) | 0.503 | 1.38 (inactive) | -0.0637 (inactive) | 1.08
CN(C)CCCCCCNC(=O)[C@@H]1C[C@@H]2C(=O)N[C@@H](Cc3ccccc3)C(=O)N2[C@@H]1c1ccc(O)cc1 | 0.484 | -0.764 (inactive) | -0.0157 (inactive) | -0.528 (inactive) | -0.167 (inactive) | 0.405 | -0.025 | 0.641 | 1.37 | 2.19 | -0.0959 (inactive) | 0.378 | 1.85 (inactive) | 0.596 (inactive) | 2.42 (inactive) | 0.228 (inactive) | 0.594 | -0.745 (inactive) | 0.262 (inactive) | -0.632
COCCOC(=O)N1C(=O)[C@@]2(c3cc(C#CCC(C(=O)OC)C(=O)OC)ccc31)[C@H](c1ccccc1OCCO)N1[C@H](c3ccccc3)[C@H](c3ccccc3)OC(=O)[C@H]1[C@@H]2C(=O)N1CCN(c2ncccn2)CC1 | 0.621 | -4.45 (inactive) | -1.09 (inactive) | -0.479 (inactive) | 1.7 (inactive) | 0.635 | 0.0384 | 1.01 | 1.19 | 1.89 | 1.2 (inactive) | 1.16 | 2.83 (inactive) | 1.11 (inactive) | 1.28 (inactive) | 0.851 (inactive) | -0.139 | 0.823 (inactive) | 0.656 (inactive) | 1.27
CCCC[C@H]1OB(O)C[C@H]2C1=C(COC)C[C@H]1C(=O)N(C)C(=O)[C@H]12 | 0.277 | 0.203 (inactive) | 0.573 (inactive) | 0.76 (inactive) | 0.505 (inactive) | 0.727 | -0.0093 | 0.408 | 0.301 | 1.32 | -0.971 (inactive) | -0.196 | 0.431 (inactive) | 0.0082 (inactive) | -1.19 (inactive) | 0.232 (inactive) | -0.18 | -0.251 (inactive) | 0.221 (inactive) | 0.786
CCCC[C@@H]1C[C@H]1[C@@H](NC(=O)c1cccs1)c1ccc(-c2ccccc2)cc1 | -0.0739 | -2.14 (inactive) | -0.218 (inactive) | 1.35 (inactive) | 2.05 (inactive) | 0.0523 | 0.0541 | -0.473 | -0.0352 | 1.73 | -1.89 (inactive) | 0.142 | 2.41 (inactive) | 0.856 (inactive) | -0.398 (inactive) | 0.668 (inactive) | -0.993 | -0.939 (inactive) | -0.827 (inactive) | 0.936
COc1ccc(/C=C/C=O)cc1 | 0.156 | 0.0307 (inactive) | -0.577 (inactive) | 0.209 (inactive) | 0.561 (inactive) | 0.166 | -0.102 | -0.238 | 0.0564 | 1.6 | 0.0676 (inactive) | 0.11 | -0.0134 (inactive) | -0.113 (inactive) | 0.392 (inactive) | 0.0327 (inactive) | -0.416 | -0.721 (inactive) | -0.379 (inactive) | 0.589
CCC(CC)C(O)C1C=CC2C(=O)NC(=O)C2N1Nc1ccccn1 (stereo not given) | -0.108 | 1.06 (inactive) | -0.515 (inactive) | 0.246 (inactive) | 0.783 (inactive) | -0.12 | -0.016 | 0.147 | 0.317 | 0.186 | -0.613 (inactive) | 0.158 | 0.146 (inactive) | 0.519 (inactive) | -0.02 (inactive) | 0.973 (inactive) | -0.534 | -1.58 (inactive) | -2.05 (inactive) | -1.52
